# The supplement of paper PMC7156485
# How the values were obtained:
# Details in all cases: concentration: 10 µM; 24 h
# HCC1569 [1] = experiment: cell number relative to DMSO (% of DMSO); higher = more cells (less growth inhibition / toxicity)
# Summary of the method: (§1)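 Using 384-well plates with 800 cells per well in RPMI plus 10% FBS, HCC1569 and TDF cells were exposed to compounds at 10 µM, in triplicate, for 24 h at 37 °C. Imaging of six fields per well at ×10 followed H1.0 and DAPI staining. The reported quantity, H1.0 nuclear intensity or cell number, is a median of replicates given as percent of the plate control, and HCC1569 values were smoothed for positional effects.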
# TDF [2] = experiment: as above
# Summary of the method: as §1
# TDF [3] = experiment: H1.0 immunofluorescence intensity relative to DMSO (% of DMSO); higher = stronger H1.0 induction, active = 120 or more
# Summary of the method: as §1
# HCC1569 [4] = experiment: H1.0 immunofluorescence intensity relative to DMSO (% of DMSO); higher = stronger H1.0 induction, active = 140 or more
# Summary of the method: as §1
# 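Wherever H1.0 immunofluorescence intensity relative to DMSO is given: TDF is a line of transformed human dermal fibroblasts of mesenchymal origin.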
# 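Wherever cell number relative to DMSO is given: TDF denotes transformed human dermal fibroblasts of mesenchymal origin.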
SMILES,cell number (HCC1569 [1]),cell number (TDF [2]),H1.0 immunofluorescence intensity (TDF [3]),H1.0 immunofluorescence intensity (HCC1569 [4])
NC(N)=NN=Cc1c(Cl)cccc1Cl [Guanabenz],98.5,91.9,98.2 (inactive),118 (inactive)
CN(C)c1ccc(C2Nc3ccc4ccccc4c3C3=C2C(=O)CC(C)(C)C3)cc1Br (stereo unspecified),91.7,79.3,113 (inactive),130 (inactive)
"CN(C)CCC(c1ccc(Cl)cc1)c1ccccn1.O=C(O)C=CC(=O)O (single isomer, unassigned; (+)) [(+)-Chlorpheniramine maleate]",104,104,99.2 (inactive),88.5 (inactive)
Cn1c(=O)c2[nH]cnc2n(C)c1=O [Aminophylline],103,115,98.7 (inactive),96.4 (inactive)
CCNC(=O)CC[C@H](N)C(=O)O [L-Theanine],103,103,102 (inactive),95.6 (inactive)
Oc1ccc(Cn2cc[nH]c2=S)cc1 [1-(4-Hydroxybenzyl)imidazole-2-thiol],102,101,95.7 (inactive),96.1 (inactive)
O=C1NC(=O)c2cc(Nc3ccc(F)cc3)c(Nc3ccc(F)cc3)cc21,93.4,110,93.4 (inactive),133 (inactive)
S=C(Nc1ccccc1)Nc1nccs1 [1-Phenyl-3-(2-thiazolyl)-2-thiourea],95.5,86.9,99.5 (inactive),102 (inactive)
CCCCCCCC/C=C\CCCCCCCC(N)=O [(9Z)-9-octadecenamide],102,102,102 (inactive),98.7 (inactive)
